This is a sample that favours compounds with a hit; in the whole collection about 4% have one here.
D1 agonist: Allosteric Agonists of the Human D1 Dopamine Receptor: qHTS; D(1A) dopamine receptor (Homo sapiens), P21728; hit rate 1% among 360,000; AID 504660, 2011; activation, % at 2 µM; HEK293 T-REx D1 cells, calcium flux, agonist mode; further: 0% is about no effect
Target sequence (P21728 whole entry, looked up): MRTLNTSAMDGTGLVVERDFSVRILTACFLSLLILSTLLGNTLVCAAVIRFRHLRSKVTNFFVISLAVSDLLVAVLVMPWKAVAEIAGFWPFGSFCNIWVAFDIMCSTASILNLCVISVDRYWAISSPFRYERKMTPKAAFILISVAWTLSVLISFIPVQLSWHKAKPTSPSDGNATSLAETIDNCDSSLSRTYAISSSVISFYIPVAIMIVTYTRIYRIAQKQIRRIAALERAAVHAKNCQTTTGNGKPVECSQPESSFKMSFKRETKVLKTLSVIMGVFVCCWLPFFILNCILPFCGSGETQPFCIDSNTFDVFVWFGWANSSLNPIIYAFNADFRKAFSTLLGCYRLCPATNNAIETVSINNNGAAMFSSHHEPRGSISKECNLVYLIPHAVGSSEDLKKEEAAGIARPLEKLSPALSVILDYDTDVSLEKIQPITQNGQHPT
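Inducible HEK293 T-REx D1 cells, force-coupled to calcium signalling, were plated at 4000 cells/well with tetracycline and held overnight at 30 C. After no-wash calcium dye loading, compound-evoked calcium rise over 180 s flagged agonists.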
D1 PAM: Potentiators of Human D1 Dopamine Receptor: qHTS; HEK293 TREx D1 cells, calcium flux, dopamine EC20 potentiation; hit rate 0.036% among 360,000; D(1A) dopamine receptor (Homo sapiens), P21728; potentiation, % at 10 µM; in the data active means potentiation above about 30%; further: 0% is about no effect
TRHR PAM: qHTS for Small Molecule Agonists and Allosteric Enhancers of Human TRH Receptor: Primary Screen for Enhancers; Thyrotropin-releasing hormone receptor (Homo sapiens), P34981; TRHR cells, fluo-8 calcium fluorescence, EC20 TRH enhancement; enhancement, % at 2 µM; hit rate 0.66% among 360,000; in the data active means enhancement above about 30%; further: 0% is about no effect
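Enhancer read-out: after compound pinning and an initial kinetic agonist-mode read, an EC20 of TRH (10 nM final) was injected and fluo-8 calcium signal (Ex 480/Em 530) followed at 1 s/cycle for 100 cycles in TRHR-expressing cells.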
TRHR agonist: qHTS for Small Molecule Agonists and Allosteric Enhancers of Human TRH Receptor: Primary Screen for Agonists | TRHR cells, calcium flux fluo-8, FDSS agonist mode | activation, % at 2 µM | hit rate 0.18% among 360,000; further: 0% is about no effect
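Steps: seed TRHR cells overnight; add fluo-8 no-wash Ca dye, RT 30 min–1.5 h; record 10 s baseline; pin-transfer compounds; monitor fluorescence 1 cycle/s for the agonist window. Calcium increases flag candidate agonists.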
GRP78 ERSR act: qHTS for Inducers of the Endoplasmic Reticulum Stress Response (ERSR) in Human Glioma: qHTS; AID 602332, 2012; hit rate 0.02% among 420,000; Potency, µM, for the others: at the highest dose activation, most hits filed as activators; U87-MG GRP78 promoter luciferase reporter, 16 h; active means well fitted activation curve with a large enough effect; further: potency means the concentration at half of the fitted maximal effect; series mostly up to about 76 µM; % of control where 0% means no effect; nearly all actives have a fitted effect of over 35% in size
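Stably transfected U87-MG human glioma cells carrying a GRP78-based luminescent sensor were seeded at 1000 cells/well, pin-dosed with compounds and incubated 16 h. Luciferase reagent was then added, and end-point luminescence was read after 10 min at room temperature.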
D1 antag: Antagonist of Human D 1 Dopamine Receptor: qHTS; D(1A) dopamine receptor (Homo sapiens), P21728; HEK293 TREx D1 cells, calcium flux, dopamine EC80; stronger effect = lower value; activity change, negative = inhibition, % at 10 µM; hit rate 3.2% among 360,000; in the data active means activity change below about -30%; further: on the % scale 0 is the no-effect control and ±100 the full control effect
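Tetracycline-induced HEK293 T-REx cells with force-coupled D1 receptor were loaded with a no-wash calcium dye. Compound was added after a 10 s baseline and read kinetically for 180 s; EC80 dopamine was then added and calcium flux followed another 180 s.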
Starred values were filed as active, the others as inactive; nt = not tested or not shown; ! = a repeat was not active. Unless noted, no stated cut-off is given here; in the data, active means activation above about 30%; inactive means the rest.

SMILES | D1 agonist | D1 PAM | TRHR PAM | TRHR agonist | GRP78 ERSR act | D1 antag
CCCC[C@@H]1CCCO[C@@](C(=O)NCc2ccc(S(C)(=O)=O)cc2)(C(F)(F)F)C1 | nt | nt | nt | nt | 1% | nt
NC(=O)c1ccccc1NC(=O)CCc1ccccc1 | 1 | -6 | -3 | 0 | 5% | -8
Cc1ccc(C)c2c(/C=C/c3ccc(N(C)C)cc3)ccnc12 | nt | nt | nt | nt | -2% | nt
CCCCCCc1cc2cc(S(=O)(=O)c3ccc(F)c(Cl)c3)c(=O)oc2cc1O | 51* | -5 | -5 | 25 | -3% | -10
Cc1ccc(S(=O)(=O)N(C)C)cc1NC(=O)COc1ccccc1C(=O)Nc1ccccc1 | 3 | -18 | -8 | 1 | -3% | -7
C=CCn1c(=O)[nH]c2nc3cc(N=CN(C)C)c(C)cc3nc2c1=O | 57* | 2 | -2 | 43* | 4% | -3
CN1CCN(c2ncc3nc(CCc4ccccc4)c(=O)n(C4CC4)c3n2)CC1 | nt | nt | nt | nt | -1% | nt
CCCOc1ccccc1NC(=O)/C=C/c1ccc(OC)c(S(=O)(=O)N2CCOCC2)c1 | nt | nt | nt | nt | -3% | nt
Cc1noc(C(=O)Nc2c(C)nn(Cc3ccccc3)c2C)c1Cl | 1 | -6 | 3 | 0 | 2% | -51*
COc1ccc(N2CCN(CCCNC(=O)C3COc4ccc(OC)cc4C3)CC2)cc1 (configuration not stated) | 7 | -2 | -4 | 0 | -3% | -16
O=C(c1cnn2c(C(F)(F)F)cc(-c3cccs3)nc12)N1CCN(C(c2ccccc2)c2ccccc2)CC1 | 0 | -7 | -4 | -1 | -2% | -47*
COc1cc(OC)c2nc(-c3cc4c(c(OC)c3)OCCN(C(=O)C(C)c3n[nH]c(=O)c5ccccc35)C4)cc(C)c2c1 (configuration not stated) | nt | nt | nt | nt | -3% | nt
CC(C)(C)OC(=O)NCc1nnc(-c2nc3ccccc3[nH]2)o1 | 4 | 7 | -5 | 0 | nt | 3
Cc1cc(NC(=O)CSc2nnc(-c3cccc(Cl)c3)o2)no1 | 3 | 4 | 0 | 0 | -2% | -15
CN(C)c1ccc(/C=C/c2cc3ccccc3cn2)cc1 | nt | nt | nt | nt | -3% | nt
Cc1cc2oc(C(=O)Nc3cccc(-c4nc5ccccc5o4)c3)c(C)c2cc1C | 54* | -1 | 3 | -1 | 0% | -4
CCN(CC)c1ccc2cc(C(N)=O)c(=N)oc2c1 | 27 | 4 | 1 | 25 | 2% | -3
COc1ccc(CNC(=O)c2cc3c(=O)n(Cc4ccco4)ccc3nc2C)cc1 | 1 | -7 | 7 | 0 | -2% | -35*
COc1ccc(CCN(C)S(=O)(=O)c2cn(C)c(=O)n(C)c2=O)cc1OC | 2 | -5 | 6 | 0 | -7% | -3
Nn1c(SCc2cccc(Br)c2)nnc1-c1ccncc1 | 1 | -4 | 0 | 0 | -2% | 5
CC(C)(C)n1ncc2c(=O)n(Cc3cccc(OC(F)F)c3)cnc21 | nt | nt | nt | nt | -1% | nt
COc1ccc(Cn2ccnc2SCC(=O)NC2CCCC2)cc1 | 6 | 4 | -5 | 0 | -1% | -67*!
COc1cccc(-c2nc(CS(=O)(=O)CC(=O)NCC(C)c3ccccc3)c(C)o2)c1 (configuration not stated) | 70* | -3 | 11 | -1 | -7% | 6
COc1cc(-c2cc(C(=O)O)c3c(OC)c(OC)c(OC)cc3n2)ccc1O | 1 | -8 | 0 | 1 | -4% | -50*
Cc1ccc(CNc2ncnc3sc(C(=O)N4CCC[C@H]4C(N)=O)c(C)c23)o1 | nt | nt | nt | nt | -6% | nt
SMILES | D1 agonist | D1 PAM | TRHR PAM | TRHR agonist | GRP78 ERSR act | D1 antag
COc1cc(-c2nc3ccc(Cl)cn3c2Nc2ccc3c(c2)OCO3)ccc1O | -1 | 5 | -6 | -1 | -5% | -11
CSc1cccc(NC(=O)C2CCCN(S(=O)(=O)c3ccc4c(c3)CCCN4C(C)=O)C2)c1 (configuration not stated) | 0 | -1 | -1 | 0 | -4% | -32*
NNc1nc(-c2ccccc2)cc(-c2ccccc2)n1 | 5 | -4 | -3 | 0 | -3% | 1
CCCN(c1ccc(C(C)C)cc1)S(=O)(=O)c1ccc2c(c1)oc(=O)n2CC(=O)OCC | 17 | -5 | -9 | 1 | 20µM* | -27
CCN(CC(=O)NCc1cccs1)C(=O)c1ccc(-c2cccc(C(F)(F)F)c2)o1 | 3 | -4 | 1 | 0 | 0% | 9
CC(=O)c1ccc(NC(=S)N2CCN(c3cccc(Cl)c3)CC2)cc1 | 5 | -7 | -4 | 0 | -2% | nt
C=CCc1ccc(OCC(O)CN2CCN(Cc3ccc(Cl)cc3)CC2)c(OC)c1 (configuration not stated) | 43* | -11 | 4 | 1 | -8% | -14
Cc1ccc(C(=O)NCC(c2cccnc2)N2CCc3ccccc3C2)cc1C (configuration not stated) | 3 | -3 | 1 | 0 | -1% | -31*
O=C(N/N=C/c1ccc(OC(=O)c2ccccc2Cl)cc1)c1ccccn1 | 1 | 3 | 31* | 0 | -3% | -15
COCC(C)NC(=O)CCc1nnc(C2(c3ccc(Cl)cc3)CCC2)o1 (configuration not stated) | 0 | -6 | 1 | 0 | 1% | -51*
Cc1ccc(C(=O)OCC(=O)Nc2ccc3c(c2)OCO3)cc1S(=O)(=O)N1CCOCC1 | -1 | -2 | -2 | 0 | -4% | -77*
Cc1cccc(NC(=O)COC(=O)Cc2c[nH]c3ccccc23)c1C | 2 | 0 | -6 | 0 | -2% | -32*
O=C(C1CCN(c2ncnc3c2nc2n3CCCCC2)CC1)N1CCN(c2cccc(Cl)c2)CC1 | 7 | -2 | 6 | -1 | -5% | -31*!
Cc1cc(OCCCCCn2ccnc2)cc(C)c1Cl | 26 | -5 | 10 | -1 | -2% | 2
COc1cc(C(=O)NNC(=S)NC(=O)c2ccc(Cl)cc2)cc(OC)c1OC | 60* | -1 | 12 | 10 | 2% | -5
CCn1c(Cc2ccc(OC)cc2)nnc1SCC(=O)NC1CC1 | 4 | -4 | -3 | 0 | -2% | -8

Compound activity: PubChem BioAssay, National Center for Advancing Translational Sciences (NCATS)
